Assay results: PubChem BioAssay (NCI)
Compounds without any hit were thinned out: in the full panel of roughly 83,000, 20% have a hit.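 Values shown are percent growth following 48 h exposure of cells in 96-well plates to a single concentration of compound; below 10 was considered active.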 Calls of active or inactive are those of the source.

Key:
Assay in all cases: NCI-60 one-dose screen, 48 h (100 = growth as untreated, 0 = no growth, -100 = all killed)
Details in all cases: 10 µM
[1] = test system: DU-145 prostate
[2] = test system: K-562 leukemia
[3] = test system: MALME-3M melanoma
[4] = test system: MDA-MB-231 breast
[5] = test system: SF-268 CNS
[6] = test system: SF-295 CNS
[7] = test system: SF-539 CNS
[8] = test system: UACC-257 melanoma
[9] = test system: M14 melanoma

Measured: growth

O=c1c2ccccc2nc(COc2ccccc2)n1/N=C/c1ccc(N2CCOCC2)cc1
inactive: [1] 77.5% | [2] 103% | [3] 56.8% | [4] 26% | [5] 26.4% | [6] 69.8% | [7] 34.1% | [8] 95.7% | [9] 93.9%

Clc1cccc(N/N=C/c2c[nH]c3ccccc23)n1
active: [4] -0.126% | [7] 6.26%
inactive: [1] 48.7% | [2] 13.8% | [3] 50.6% | [5] 19.9% | [6] 49.5% | [8] 68% | [9] 43.6%

O=C1Nc2ccc(Cl)cc2/C1=C/c1ccc(OCc2ccccn2)cc1
inactive: [1] 87.8% | [2] 51% | [3] 38.5% | [4] 21.7% | [5] 79.3% | [6] 84.5% | [7] 73.5% | [8] 118% | [9] 89.9%

Cc1ccc(/C=C/C(=O)c2ccc(NC(=O)CSc3nnc(-c4c[nH]c5ccccc45)n3-c3ccccc3)cc2)c(C)c1
inactive: [1] 41.1% | [2] 35.4% | [4] 21.9% | [5] 72.3% | [6] 66.1% | [8] 90.2% | [9] 53.5%
active: [3] -71.7% | [7] -95.3%

CCOC(=O)C1=C(N)N(c2ccccc2)C2=C(C(=O)CC(C)(C)C2)C1c1ccc(Cl)cc1 (stereo not drawn)
inactive: [1] 58.3% | [2] 18.3% | [3] 15.9% | [4] 53% | [5] 58% | [6] 21.3% | [7] 36.2% | [8] 28% | [9] 28.2%

CCCn1c(=O)c2[nH]c(-c3ccc(OCc4nc5ccc(C#N)cc5[nH]4)cc3)nc2n(CCC)c1=O
inactive: [1] 79% | [2] 41.6% | [3] 73.2% | [4] 30.8% | [5] 80.4% | [6] 76.7% | [7] 64.9% | [8] 99.5% | [9] 99.6%

Nc1nc(-c2ccccc2)cs1
inactive: [1] 66.7% | [2] 28.2% | [3] 74.4% | [4] 61.8% | [5] 48.3% | [6] 37.7% | [7] 53.4% | [8] 81.9% | [9] 72.2%

C/C(=N\N=C\c1ccc(Cl)c([N+](=O)[O-])c1)c1ccc2c(c1)Nc1ccccc1S2
active: [3] -3.5%
inactive: [1] 28.1% | [2] 38.6% | [4] 32.4% | [5] 47.3% | [6] 42.7% | [7] 12.8% | [8] 51.2% | [9] 62.6%

O=C(Nc1ccc(Cl)c([N+](=O)[O-])c1)Nc1ccc(Cl)c([N+](=O)[O-])c1
active: [3] -11.2% | [6] 0.239%
inactive: [1] 18.4% | [2] 19.8% | [4] 17.5% | [5] 18% | [7] 11.4% | [8] 36.9% | [9] 18.6%

COc1cc(/C=C/C(=O)c2ccc(S(=O)(=O)NCCNc3nc(Nc4ccc(F)cc4)nc(N(C)C)n3)cc2)cc(OC)c1OC
inactive: [3] 53.7% | [5] 11.1% | [6] 13.5% | [8] 71.6%
active: [1] 5.6% | [2] 4.79% | [4] -44.8% | [7] -94.9% | [9] 5.45%

N#Cc1c(-c2ccc(Cl)cc2)cc(-c2ccccc2)nc1OCc1ccccc1
inactive: [1] 90.7% | [2] 45% | [3] 102% | [4] 80.2% | [5] 92.9% | [6] 66.2% | [7] 75.2% | [8] 80.6% | [9] 90.9%

CCCCSc1nc(Nc2ccc(/C(C)=N/NC(N)=S)cc2)c(C#N)c(-c2ccc(OC)cc2)n1
inactive: [1] 61.5% | [2] 78.2% | [5] 56.6% | [6] 69.7% | [8] 74.9% | [9] 39.3%
active: [3] -39.6% | [4] -11.4% | [7] -55.4%

COc1ccc(CN2[C@@H](C(=O)NCc3ccc(C(=O)NO)cc3)Cc3c([nH]c4ccccc34)[C@@H]2C)cc1
inactive: [1] 18.6% | [2] 12% | [4] 13% | [5] 24.8% | [7] 17.2% | [8] 32.1% | [9] 23.3%
active: [3] 0.926% | [6] 6.57%

O=C(CSc1nnc(-c2c[nH]c3ccccc23)n1-c1ccccc1)c1ccc(Br)cc1
inactive: [1] 58.5% | [2] 82% | [3] 71% | [4] 66% | [5] 49.1% | [6] 33.7% | [7] 62% | [8] 52.6% | [9] 51%

COc1ccc(CN2[C@H](C(=O)NCCCCCCC(=O)NO)Cc3c([nH]c4ccccc34)[C@H]2C2CC2)cc1
active: [1] 9.36% | [2] 7.5% | [3] 1.45% | [4] -23% | [6] -58.8% | [7] 2.87% | [8] 9.9%
inactive: [5] 14.5% | [9] 17.6%

COc1ccc(CN2[C@H](C(=O)NCc3ccc(C(=O)NO)cc3)Cc3c([nH]c4ccccc34)[C@H]2C2CC2)cc1
inactive: [1] 57% | [2] 26.2% | [3] 30.4% | [4] 54.5% | [5] 64.9% | [6] 45.5% | [7] 41.6% | [8] 43.4% | [9] 49.6%

O=C(CSc1nnc(-c2ccc3nc(-c4ccc(Cl)cc4)[nH]c3c2)o1)Nc1ccc(Br)cc1
active: [2] 5.15% | [3] -81% | [4] -97.3% | [5] 0.811% | [6] -89.4% | [7] -95.2% | [8] -12.9% | [9] -84.4%
inactive: [1] 11.7%

CC1(C)[C@@H](NCO)CC[C@]2(C)[C@H]3C(=O)C=C4[C@@H]5C[C@](C)(CO)CC[C@]5(C)CC[C@@]4(C)[C@]3(C)CC[C@@H]12
inactive: [1] 79.4% | [3] 49% | [4] 44.2% | [5] 68.8% | [7] 45.4% | [8] 33.4% | [9] 25.5%
active: [2] 8.51% | [6] 2.19%

COc1nccnc1NS(=O)(=O)c1ccc(NC2=C(Cl)C(=O)c3nc(C)ccc3C2=O)cc1
inactive: [1] 107% | [2] 96.3% | [3] 100% | [4] 91.1% | [5] 92.9% | [6] 97.5% | [7] 94% | [8] 101% | [9] 112%

O=C(Nc1nc2ccccc2s1)c1ccc(Br)cc1
inactive: [1] 97.2% | [2] 64.1% | [3] 85.2% | [4] 93.4% | [5] 112% | [6] 67.3% | [7] 92.8% | [8] 85% | [9] 96%

Cc1ccn2c(C(=O)c3ccccc3)cc(-c3cc(-c4ccc(N(C)C)cc4)c(C#N)c(N)n3)c2c1
active: [7] -62.1%
inactive: [1] 56.4% | [2] 70.9% | [3] 63.6% | [4] 25.7% | [5] 61.2% | [6] 69.3% | [8] 85.7% | [9] 81.3%

COc1ccc(/C(CSc2nnc(-c3c[nH]c4ccccc34)n2-c2ccccc2)=N/O)cc1
inactive: [1] 43% | [2] 18.7% | [3] 73.1% | [4] 60.7% | [5] 48.5% | [6] 21% | [7] 57.3% | [8] 50.1% | [9] 28.9%

CN(C(=O)c1ccc(C(C)(C)C)cc1)c1sc2c(c1C#N)CCC(=O)C2
active: [3] -6.14% | [4] -74.4% | [6] -0.987% | [7] -86.1%
inactive: [1] 80.7% | [2] 11.7% | [5] 18.5% | [8] 97% | [9] 19.3%

C=C[C@@]12CN3CC[C@]1(O)[C@@](C(=O)OC)(CO2)c1[nH]c2ccccc2c1C3
inactive: [1] 68.3% | [2] 33.9% | [3] 95.5% | [4] 76.9% | [5] 85.3% | [6] 71% | [7] 71.9% | [8] 49.7% | [9] 64.4%

O=C1CCC(N2Cc3cc(NC(=O)COc4ccccc4)ccc3C2=O)C(=O)N1 (stereo not drawn)
inactive: [1] 111% | [2] 93.6% | [3] 19.2% | [4] 25.1% | [5] 87.3% | [6] 71.5% | [7] 78.4% | [8] 110% | [9] 56.3%

Oc1ccc(/C=C2\CCCc3cc4ccc(O)cc4[o+]c32)c(O)c1
active: [1] 8.58% | [4] -27.4% | [7] -15%
inactive: [2] 41.5% | [3] 45.1% | [5] 69.6% | [6] 90.1% | [8] 69% | [9] 43.2%

COc1cc(/C=C/C(=O)c2ccc(NC(=O)CN3C(=O)NC(C)(c4ccccc4)C3=O)cc2)cc(OC)c1OC (stereo not drawn)
active: [7] -50.4%
inactive: [1] 12.4% | [2] 16% | [3] 69.5% | [4] 26.5% | [5] 23% | [6] 46.7% | [8] 52.6% | [9] 46.8%

O=C(N/C(=C1/OCCN1Cc1ccccc1)[P+](c1ccccc1)(c1ccccc1)c1ccccc1)c1ccccc1
inactive: [5] 21.1% | [6] 31.4% | [7] 25.3% | [9] 19.4%
active: [1] -15.1% | [2] 8.08% | [3] -60.6% | [4] 0.242% | [8] -4.84%

COc1ccc(CN2[C@@H](C(=O)NCc3ccc(C(=O)NO)cc3)Cc3c([nH]c4ccccc34)[C@@H]2C2CC2)cc1
inactive: [1] 15.8% | [3] 12.8% | [5] 20.9% | [7] 15.3% | [8] 36.3% | [9] 16.1%
active: [2] 6.95% | [4] 5.56% | [6] 3.12%

Cc1cc(=O)oc2cc(OCCCCOc3ccc(/C=C/C(=O)Nc4ccc(F)c(Cl)c4)cc3)ccc12
inactive: [1] 89.1% | [2] 88% | [3] 71% | [4] 97.1% | [5] 111% | [6] 101% | [7] 89.3% | [8] 97.8% | [9] 95.9%

CC1CC(c2ccc(N(C)C)cc2)=NN1c1nc(O)c(C2=c3cc(Br)ccc3=NC2=O)s1 (stereo not drawn)
inactive: [1] 93.7% | [2] 61.9% | [3] 99.4% | [4] 99.8% | [5] 91.7% | [6] 68.9% | [7] 92.3% | [8] 91.2% | [9] 84.8%

O=C(CNc1nc(-c2ccccc2)cs1)Nc1ccc(Cl)cc1
active: [1] -93.3% | [2] -16.4% | [3] -90.3% | [4] -94.3% | [5] -49% | [6] -96.9% | [7] -98.8% | [8] -78.8% | [9] -90.9%

O=C(CSc1nnc(-c2c[nH]c3ccccc23)n1-c1ccccc1)c1ccc(Cl)cc1
inactive: [1] 88.4% | [2] 69% | [3] 64% | [4] 51.7% | [5] 69.4% | [6] 55% | [7] 49.5% | [8] 72.3% | [9] 80.6%

Cc1cc(C)nc(/N=C(\N)Nc2ccc(S(=O)(=O)Nc3nc(C)cc(C)n3)cc2)n1
inactive: [1] 116% | [2] 102% | [3] 110% | [4] 105% | [5] 106% | [6] 98% | [7] 102% | [8] 108% | [9] 111%

Cc1cc(=O)oc2cc(OCCCCOc3ccc(/C=C/C(=O)Nc4cccc(Cl)c4)cc3)ccc12
inactive: [1] 46.5% | [2] 63.8% | [3] 29.8% | [4] 88.3% | [5] 61.4% | [6] 78.6% | [7] 72.6% | [8] 81.5% | [9] 71.9%

O=S(=O)(Nc1ncccn1)c1ccc(-n2c(-c3ccc(Br)cc3)nc(-c3ccccc3)c2-c2ccccc2)cc1
inactive: [1] 58.3% | [2] 44% | [3] 74.6% | [4] 51.3% | [5] 32.5% | [7] 55.8% | [8] 59.4% | [9] 38.4%
active: [6] 8.26%

O=C(Nc1cccc(C(F)(F)F)c1)c1cncc(C#Cc2cnc3cccnn23)c1
inactive: [1] 22.6% | [3] 28% | [4] 27.9% | [5] 46.4% | [6] 63.5% | [7] 31.9% | [8] 83.6% | [9] 35.5%
active: [2] 8.07%
